Compounds with a hit are over-represented: about 21% of the library has one in this group of screens.
Shiga inhibitor: inhibitors of Shiga toxin in Vero cells; actives 9.2% (n = 290,000); Vero cells, Shiga toxin protein synthesis inhibition reporter; AID 2315; inhibition, % at 38.7 µM; in the data active = inhibition mostly above about 28%, no sharp cut-off; inactive = mostly below about 43%; also: 0% is about no effect
CHX counter: counter-screen hit for Shiga toxin inhibitors, cycloheximide. cell reporter, cycloheximide protein synthesis inhibition counterscreen. max response, %. actives 12% (n = 300,000). AID 2314; in the data active = max response mostly above about 13%, no sharp cut-off; inactive = mostly below about 14%; also: read at 38.3 µM for the half of the compounds with a filed dose; 0% is about no effect
Pf growth 96h: P. falciparum growth inhibition at 96 hours | Potency, µM (titrated, usually from 28.7 µM), for the others: at the top dose activity change, negative = inhibition, hits mostly inhibitors | P. falciparum luciferase reporter growth, 96 h | actives 6.9% (n = 320,000); active = well fitted inhibition curve with a large enough effect; inconclusive = small, poorly fitted or top-dose-only effect, or another doubt; inactive = no such curve, though single readings can be large or run the other way; also: potency is read from the fitted curve at half-maximal effect; % is scaled to controls: 0 for no effect and ±100 for the full control effect
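P. falciparum expressing integrated firefly luciferase, in erythrocytes at 2% hematocrit, 0.05% parasitemia, incubated with compounds 96 h at 37 C, 5% CO2. Growth inhibition read as loss of luminescence; two-generation exposure targets delayed-death apicoplast inhibitors.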
Pf growth 48h: P. falciparum growth inhibition at 48 hours (one generation); AID 504832; P. falciparum luciferase growth in erythrocytes, 48 h; actives 5.9% (n = 310,000); Potency, µM (titrated, usually from 28.7 µM), without a hit: at the highest dose activity change, negative = inhibition, most hits filed as inhibitors; active = well fitted inhibition curve with a large enough effect; inconclusive = small, poorly fitted or top-dose-only effect, or another doubt; inactive = no such curve, though single readings can be large or run the other way; also: potency is read from the fitted curve at half-maximal effect; % is scaled to controls: 0 for no effect and ±100 for the full control effect
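A one-generation exposure of luciferase-tagged malaria parasites in RPMI 1640/Albumax erythrocyte culture, 37 C and 5% CO2. Inhibition is inferred from decreased luminescence after adding detection reagent.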
NS1 inh: inhibitors of influenza NS1 protein function | Potency, µM (series often up to 46.1 µM), without a hit: at the top dose activity, positive = more growth | actives 0.4% (n = 270,000) | AID 2326; also: potency is read from the fitted curve at half-maximal effect; actives are rising curves; nearly all actives have a fitted effect of over 50% in size
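Read-out: OD600 growth recovery of NS1-expressing budding yeast. Cells grown overnight at 30C in -URA glucose medium, washed, resuspended and diluted 1:100 in 2% galactose assay medium, pH 6.0. Same strain lacking NS1 served as positive control.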
SARS PLP yeast: inhibitors of SARS-CoV papain-like protease in yeast. Potency, µM (titrated, usually from 32.9 µM), inactives show at the highest dose activity, positive = growth rescue, actives largely listed as activators. S. cerevisiae expressing SARS-CoV PLpro, growth rescue. actives 0.19% (n = 330,000). AID 485353; also: potency is read from the fitted curve at half-maximal effect; 0% is about no effect; nearly all actives have a fitted effect of over 55% in size
The depositor's hits bear a star; ? = inconclusive; · = no result shown; + = active, no number. Unless noted, calls follow the shape of the full dose curve.

SMILES	Shiga inhibitor	CHX counter	Pf growth 96h	Pf growth 48h	NS1 inh	SARS PLP yeast
Cc1cccc(N2C(=S)NC3c4ccccc4OC2(C)C3C(=O)N(C)C)c1 (stereo not given)	7.8	1.9	9.28µM*	4.2%	·	3.8%
CCCCC(=O)Nc1ccc(C(=O)NN2C(=O)c3ccccc3C2=O)cc1	-2.6	-2.8	16.6%	16.5%	5.5%	3.4%
COc1cc(/C=N/n2nnnc2N)ccc1OCC(N)=O	·	-2.6	29.0%	52.0%	8.1%	1.8%
O=C(Cc1ccc(Cl)cc1)c1c[nH]c(C(=O)NCCCn2ccnc2)c1	9.5	3.6	?	?	·	-1.3%
CC(C)Nc1nc(Cl)nc(NC2CCCCC2)n1	13.9	10.0	?	-5.5%	-42.2%	-6.5%
O=Cc1c(N2CCN(c3ccccc3)CC2)nc2ccccn2c1=O	54.1*	31.3*	?	12.8%	-7.3%	-0.6%
O=C(/C=C/NNC(=O)c1ccccc1)c1ccc(Br)cc1	70.9*	46.7*	183.4%	·	-104.0%	-15.4%
COC(=O)c1ccc(CSc2nc3c(cnn3-c3ccccc3)c(=O)[nH]2)o1	3.1	-1.2	-20.6%	-26.0%	-0.2%	7.3%
CC(C)CN(C(=O)c1ccco1)c1nc2ccccc2s1	42.7	+	13.6%	?	-17.2%	-1.0%
Cc1ccc(C(=O)n2cnc3ccccc32)cc1C	21.2	6.3	44.2%	24.8%	-3.0%	2.5%
O=c1c2c([nH]c3ccc(Br)cc13)CCCC2	-3.4	-3.1	0.0%	0.329µM*	-104.2%	-14.1%
CCOC(=O)C1CCN(C(=O)c2cc(C)n(C(C)(C)C)n2)CC1	22.5	9.1	63.4%	29.9%	6.3%	1.2%
CN(Cc1ccccc1)C(=O)c1cn(C)c2ccc(S(=O)(=O)N3CCCC3)cc2c1=O	-0.5	15.4	?	-28.0%	3.8%	0.5%
CCOc1ccc(S(=O)(=O)Nc2ccccc2C(=O)Nc2ccccc2N2CCOCC2)cc1	-1.5	2.7	·	-12.6%	-4.7%	-3.1%
CC(=O)Nc1ccc(OCC(O)CN2C(C)CCCC2C)cc1 (stereo not given)	-2.7	19.9*	52.3%	21.5%	4.4%	9.9%
COc1ccc(CNCCC(c2ccc(OC(C)C)cc2)c2ccccc2OC)cc1OC (stereo not given)	-3.9	-9.2	?	13.1µM*	0.4%	-4.0%
CC(=O)[C@H]1CC[C@H]2C3CC[C@H]4C[C@](C)(O)CC[C@]4(C)C3CC[C@]12C (stereo not given in full)	-2.8	-4.0	·	·	·	·
CC(C)C[C@@H](NC(=O)[C@@H](Cc1ccccc1)NC(=O)c1cnccn1)B(O)O	·	·	0.0338µM*	0.12µM*	·	·
CCN1CCN(CC(=O)Nc2ccccc2)C(=O)C1=O	-2.0	-1.1	-18.2%	·	3.2%	-6.1%
COc1ccc(-c2c([C@H]3[C@H]4C=CC[C@@H](C)[C@@H]4C(=O)N3Cc3ccccc3)ccc3ccccc23)cc1OC	20.9	1.8	2.94µM*	2.33µM*	4.3%	-1.1%
CCN1C(=O)/C(=C/c2ccc(C)s2)NC1=S	8.3	17.6	·	8.3%	-8.2%	?
C/C(=C\CNc1ncnc2c1ncn2[C@@H]1O[C@H](CO)[C@@H](O)[C@H]1O)CO	15.8	6.0	·	·	·	·
CC(=O)Nc1cccc(OCC(=O)Nc2sccc2C(N)=O)c1	69.5*	48.8*	163.4%	96.9%	0.2%	0.3%
O=C(c1ccccc1)N1CCN(Cc2ccccc2)CC1	-1.7	-2.6	7.38µM*	13.7%	5.8%	-12.3%
COn1c(-c2ccc(Cl)cc2)nc2ccc(Cl)cc21	68.9*	26.5*	170.5%	40.9%	-99.9%	-20.3%
SMILES	Shiga inhibitor	CHX counter	Pf growth 96h	Pf growth 48h	NS1 inh	SARS PLP yeast
CCN1CCN(S(=O)(=O)c2ccc(Cl)c(C(=O)Nc3ccc(OC(F)F)cc3)c2)CC1	-6.2	0.8	?	11.4%	3.8%	-5.5%
N#Cc1ccc(Nc2nn3c(=O)c4ccccc4nc3s2)cc1	·	·	3.4%	11.3%	·	·
Nn1c(SCC(=O)Nc2ccc3c(c2)OCCO3)nncc1=O	31.1*	15.8*	5.8%	2.1%	5.8%	24.9%
C=CCCCCCCCCC(=O)N1CCN(c2cc3c(cc2F)c(=O)c(C(=O)O)cn3CC)CC1	2.6	1.2	?	?	-2.0%	1.0%
CCc1nnc(NC(=O)C2CCN(c3cnccn3)CC2)s1	17.2	-3.1	1.7%	8.4%	0.0%	6.3%
Cc1c(C(=O)N2CC(C(=O)N3CCCCC3)Oc3ccccc32)oc2ccccc12 (stereo not given)	·	·	13.1µM*	?	·	-3.7%
CC(Oc1ccc(Cl)cc1Cl)C(=O)NCCCN(C)C (stereo not given)	-3.9	-3.7	?	·	-1.2%	3.5%
OC(CN1CCCCC1)CN(c1ccccc1)c1ccccc1 (stereo not given)	-16.3	-1.8	9.28µM*	·	-7.1%	0.6%
COC(=O)CSc1nc(NC(C)C)nc(N(C)C)n1	13.6	11.9	5.4%	-2.2%	·	-2.7%
Fc1ccc2cc(-c3ccccc3)ncc2c1	·	·	·	·	·	3.9%
CC[C@H](C)C(C(=O)N1CCN(C(=O)OC(C)(C)C)CC1)n1cc(C(Cc2ccc(O)cc2)NC(=O)OC(C)(C)C)nn1 (stereo not given in full)	-11.0	1.0	1.65µM*	?	1.1%	0.8%
COC(=O)N/N=C/c1cccc([N+](=O)[O-])c1	23.2	8.1	2.5%	61.7%	-3.5%	0.9%
CCN1CCN(C(=O)c2cc3ccc(OC)cc3[nH]2)CC1	60.2*	30.5*	130.3%	99.5%	1.9%	1.5%
CC(=O)N1N=C(c2ccco2)CC1c1ccco1 (stereo not given)	-3.9	1.6	-3.1%	-4.3%	13.0%	-2.6%
CN(CC(=O)Nc1ncn[nH]1)S(=O)(=O)c1ccc(Cl)cc1	-9.8	-6.6	5.3%	-27.1%	-5.7%	11.5%
O=C(OCc1nnc(-c2ccccc2)o1)c1ccc2c(c1)OCCO2	45.2*	22.2*	104.4%	70.6%	-41.2%	0.5%
COc1ccccc1-n1c(SCC(=O)O)nc2c(sc(=S)n2-c2ccc(Cl)c(C)c2)c1=O	23.3	-3.2	25.1%	?	13.3%	0.6%
Cc1ccc(C)c(OCCn2cc(/C=C(/C#N)C(=O)NCC3CCCO3)c3ccccc32)c1 (stereo not given)	-10.6	-2.5	45.4%	2.08µM*	10.1%	-0.8%
O=C(c1ccc(-c2ccc([N+](=O)[O-])cc2)o1)N1CCCCC1	92.6*	43.4*	31.5%	296.4%	-49.8%	-22.6%
CC(=O)[C@H]1CC[C@@H]2[C@]1(C)CC=C1[C@@]23C=C[C@]2(C[C@H](O)CC[C@@]12C)[C@H](C(=O)O)[C@@H]3C(=O)O	·	·	·	·	-3.2%	·
COc1ccc(CNC(=O)OCc2nccnc2C(=O)Nc2ccc(Br)cn2)cc1	30.1	7.5	?	43.7%	2.0%	-1.5%
CC(C)OC(=O)c1sc2nc(-c3ccccc3)ccc2c1N	143.5*	66.1*	344.9%	191.9%	-5.6%	2.3%
COc1ccc(OCc2nn3c(-c4ccco4)nnc3s2)cc1	11.9	7.2	·	-27.8%	-64.7%	-3.2%
CCc1ccc(NC(=O)COC(=O)C2(c3ccc(Cl)cc3)CCCC2)cc1	-6.6	6.1	14.7µM*	-15.5%	-2.6%	4.7%

Compound activity: PubChem BioAssay, National Center for Advancing Translational Sciences (NCATS)
